Data on five molecules can be found in PubChem BioAssay (NCATS).

“And” between values parts separate entries of the source, which are not always exact repeats. Identical values can stand only once. Inconclusive results are not listed. The source made the active and inactive calls. Unless noted, the call rests on the fitted dose curve; in most records, active means well fitted curve in the direction sought with a large enough effect; inconclusive means small, poorly fitted or top-dose-only effect, or another doubt; inactive means no such curve, though single readings can be large; an effect the other way counts as inactive or inconclusive.

The target in test [1] is Lysosomal acid glucosylceramidase (Homo sapiens) (UniProt P04062). The experiment in a line: Glucocerebrosidase-p2 (AID 348; in the data active means potency below about 10 µM; further: potency means the concentration at half of the fitted maximal effect). To be noted: purified GBA, blue fluorogenic substrate, 40 min. The gist of the method:
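Compounds titrated from 0.6 nM upwards against 0.2 nM enzyme in pH 5.9 citric acid/KH2PO4, taurocholate, tween-20; blue fluorogenic substrate 80 uM, 40 min room temperature, stopped and read Ex 365/Em 440 for AC50.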

Test [2] in a line: AP1 Signaling Pathway (AID 357; active means well fitted curve in either direction with a large enough effect, not every such curve was filed as active; further: on the % scale 0 is the no-effect control and ±100 the full control effect). To be noted: ME-180 AP-1-bla reporter, EGF-induced, beta-lactamase ratio, 5 h; at 7.69 µM (top of the series) unless noted. In short, it runs like this: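 Cells are seeded overnight, exposed to compound titrations and an EC50 level of EGF for 5 hours at 37 °C, then loaded with CCF4 dye for 2.5 hours. Beta-lactamase activity under the AP-1 element is read as a blue/green ratio.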

The nature of test [3]: NFAT Signaling Pathway (AID 444; active means well fitted curve in either direction with a large enough effect, not every such curve was filed as active;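 further: carbachol stimulus at about its EC50 of 1 µM final; on the % scale 0 is the no-effect control and ±100 the full control effect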). To be noted: Jurkat NFAT-bla M1, carbachol, beta-lactamase ratio, 5 h; at 7.69 µM (top of the series) unless noted. In short, it runs like this: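 Jurkat cells with NFAT-driven β-lactamase reporter and co-expressed M1 receptor, stimulated with carbachol (final 1 uM, ~EC50), compound titration, 5 h at 37 °C. CCF4 loaded 1 h at RT; 460/530 nm ratio gave %activity and AC50.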

Test [4] can be described thus: Stat Signaling Pathway (AID 446; active means well fitted curve in either direction with a large enough effect, not every such curve was filed as active;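 further: ME-180 cervical cancer cells given 40 pM IL-6 alongside compound; SIE-controlled beta-lactamase reporter measured as 460/530 nm FRET emission ratio; on the % scale 0 is the no-effect control and ±100 the full control effect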). To be noted: ME-180 SIE beta-lactamase reporter, IL-6 stimulated, 5 h; at 7.69 µM (top of the series) unless noted. In short, it runs like this:
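Screening format detects activators and inhibitors alike: ME-180 SIE-bla cells stimulated at 40 pM IL-6 for 5 hrs with compound, then dual-emission beta-lactamase read at 405 nm excitation.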

Test [5] addresses Glucocorticoid receptor (Homo sapiens) (UniProt P04150). Nature of the test: GR-GFP Redistribution (AID 450;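 active means compounds whose dose series gives a full or clear partial fitted curve of increased nuclear translocation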; further: potency means the concentration at half of the fitted maximal effect). Conditions: U2OS GR-GFP nuclear translocation, laser cytometry, 2 h.
Test [6] has the same target. Nature of the test: GR-EFC Redistribution (AID 451; calls by dose curve; further: potency means the concentration at half of the fitted maximal effect). To be noted: CHO-K1 GR-EFC translocation, beta-gal luminescence, 2 h. The gist of the method:
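CHO-K1 cells expressing nuclear EA and GR-ED fragments of b-gal; compounds titrated up to 46 uM final, 2 h at 37 C. GR nuclear translocation read as complemented b-gal luminescence after 1 h RT detection.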

For test [7], the target named is Mitogen-activated protein kinase 10 (Mus musculus) (UniProt Q61831). The experiment in a line: JNK3 AlphaScreen Assay (AID 530; active means well fitted curve in either direction with a large enough effect, not every such curve was filed as active;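 further: kinase came from lysate of stimulated human HepG2 cells; signal reports phosphorylation of biotinylated GST-cJun 1-79 at Ser73 with 10 µM ATP; on the % scale 0 is the no-effect control and ±100 the full control effect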). To be noted: JNK3 lysate, c-Jun phosphorylation; series mostly up to 57.1 µM. In short, it runs like this:
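qHTS format: compounds tested as titrations against IL-1beta/TNF-alpha-activated HepG2 lysate JNK3 with biotin-GST-cJun substrate and 10 uM ATP at room temperature. Loss of anti-phospho-cJun AlphaScreen signal indicates inhibition.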
For orientation: Alpha assays give light when donor and acceptor beads are brought close together.

Test [8] in a line: qHTS Assay for Lipid Storage Modulators (AID 1519; calls by dose curve). Conditions: Drosophila S3 cells, BODIPY lipid droplet/cell ratio, laser cytometry, cells loaded with oleic acid. In short, it runs like this:
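Cells seeded at 5,000 per well were treated with compounds over a concentration series and loaded with oleic acid (400 uM, as added). Lipid droplet fluorescence (488 nm excitation, 500-530 nm channel) was read by laser-scanning cytometry and normalized to 20 uM Triacsin C.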
(In general: qHTS replaces the single test concentration by a dilution series.)

For test [9], the target named is Ubiquitin carboxyl-terminal hydrolase 1 (Homo sapiens) (UniProt O94782). The experiment in a line: Inhibitors of USP1/UAF1: Pilot qHTS (AID 504865). Further: nearly all actives have a fitted effect of over 35% in size. Further: potency means the concentration at half of the fitted maximal effect. To be noted: purified USP1/UAF1, Ub-rhodamine cleavage fluorescence; series mostly up to 54.9 µM. The gist of the method: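 In 50mM HEPES pH 7.8 containing 0.5mM EDTA, 1mM TCEP, 0.1 mg/ml BSA and 0.01% Tween-20, 1nM USP1/UAF1 is exposed to compound for 15 min, then Ub-Rho (150nM final) is added and fluorescence is read over time.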

Test [10] concerns the target 3',5'-cyclic-AMP phosphodiesterase 4B (Homo sapiens) (UniProt Q07343). The experiment in a line: qHTS Assay for Inhibitors of PDE-IV (AID 607; active means well fitted activation curve with a large enough effect in the main read-out, with a control signal flat, not every such curve was filed as active; further: % of control where 0% means no effect). To be noted: HEK293 ACTOne CNG channel cells, membrane potential fluorescence; series mostly up to 22.9 µM. The gist of the method:
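The readout is membrane depolarisation from a cAMP-sensing CNG channel, detected with a potential dye at ex 535/em 590. Cells were HEK293-derived (endogenous PDE-IV) at 1000 cells/well, titrated up to 22.9 uM final.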

Test [11] has as its target Cytochrome P450 2D6 (Homo sapiens) (UniProt P10635). Nature of the test: qHTS Assay for Inhibitors and Substrates of Cytochrome P450 2D6 (AID 891). Further: potency means the concentration at half of the fitted maximal effect; nearly all actives have a fitted effect of over 60% in size. To be noted: recombinant CYP2D6, luciferin-ME EGE luminescence; series mostly up to 57.1 µM. The gist of the method: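 Human CYP2D6 (5 nM) with 30 uM Luciferin-ME EGE (at Km) in 100 mM KPO4, compound preincubated 10 min, then NADPH regeneration system for 60 min at room temperature. Luciferin read by luminescence; normalized to 1.43 uM quinidine.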

In test [12] the target is Cytochrome P450 3A4 (Homo sapiens) (UniProt P08684). The experiment in a line: qHTS Assay for Inhibitors and Substrates of Cytochrome P450 3A4 (AID 884). Further: on the % scale 0 is the no-effect control and ±100 the full control effect; nearly all actives have a fitted effect of over 50% in size. Conditions: recombinant CYP3A4, Luciferin-PPXE luminescence; series mostly up to 57.1 µM. The gist of the method:
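20 nM human CYP3A4 with 25 uM Luciferin-PPXE (at KM) in 200 mM KPO4, preincubated 10 min with compound; NADPH regeneration started a 60 min RT reaction. Luciferin detected by luminescence, normalized to 57 uM ketoconazole as full inhibition.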

Test [13] in a line: Confirmation and Secondary Assay for Modulators of Hemoglobin Beta Chain Splicing at IVS2 654 locus (AID 910).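 Further: HeLa cells stably carrying EGFP split by mutant beta-globin IVS2-654 intron; % of control where 0% means no effect.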 Conditions: HeLa EGFP-654 splicing reporter, GFP fluorescence, 48 h; series mostly up to 38.3 µM. In short, it runs like this: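 HeLa cells stably expressing EGFP interrupted by β-globin IVS2-654 intron, seeded overnight in Opti-MEM/2% FCS, then treated 2 days at 37 °C. Restored splicing read as total peak GFP intensity per well by laser scanning cytometry (488 nm excitation, 500–520 nm emission); 500 nM antisense PNA as control.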

Test [14] is described as follows: Confirmation and Secondary Assay for Modulators of Hemoglobin Beta Chain Splicing at IVS2 705 locus (AID 930).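 Further: HeLa cells stably expressing the EGFP-705 splicing reporter; GFP fluorescence per well restored by corrected splicing of the IVS2-705 intron in EGFP; % of control where 0% means no effect.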 To be noted: HeLa EGFP-705 splicing reporter, GFP fluorescence, 48 h; series mostly up to 38.3 µM. In short, it runs like this:
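First, HeLa EGFP-705 cells are seeded at 500/well in Optimem with 2% FCS and left overnight. Next, compound or DMSO is added for 2 days. Finally wells are laser-scanned and total peak GFP intensity scored.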

The target in test [15] is Glutathione peroxidase 1 (Homo sapiens) (UniProt P07203). The experiment in a line: Primary qHTS Assay for Inhibitors of Recombinant Selenoprotein Glutathione Peroxidase 1 (GPX1) (AID 1845191). Further: nearly all actives have a fitted effect of over 65% in size. Conditions: recombinant GPX1, GR-coupled NADPH fluorescence, 15 min; series mostly up to 48.8 µM. In short, it runs like this: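 GR-coupled assay: compounds preincubated 30 min at room temperature with GPX1, then reaction started with CHP; final 10 nM GPX1, 1 mM GSH, 0.5 mM CHP, 0.5 mM NADPH, 100 nM GR, 0.01% BSA, pH 7.5 Tris buffer. NADPH fluorescence (340/450 nm) read at 0 and 15 min.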

The target in test [16] is Cytochrome P450 3A4 (Homo sapiens) (UniProt P08684). Nature of the test: qHTS Assay for Activators of Cytochrome P450 3A4 (AID 885). Further: nearly all actives have a fitted effect of over 65% in size. To be noted: recombinant CYP3A4, Luciferin-PPXE luminescence, 60 min; series mostly up to 57.1 µM. The gist of the method:
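Steps: enzyme/substrate mix dispensed; compound added, 10 min RT; NADPH regeneration solution added, 60 min RT; luciferin detection buffer stops reaction; 20 min later luminescence measured.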

The mark [17] stands for this setting: measured here: cell count channel max response.
The mark [18] stands for this setting: measured here: lipid channel max response.

Glutathione peroxidase 1 (Homo sapiens), sequence (P07203 whole entry, looked up): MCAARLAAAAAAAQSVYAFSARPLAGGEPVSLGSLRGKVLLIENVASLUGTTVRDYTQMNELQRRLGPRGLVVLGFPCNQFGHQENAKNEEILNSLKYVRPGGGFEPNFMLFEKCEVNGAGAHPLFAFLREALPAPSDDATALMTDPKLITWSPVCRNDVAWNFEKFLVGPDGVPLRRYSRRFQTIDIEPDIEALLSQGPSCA
Ubiquitin carboxyl-terminal hydrolase 1 (Homo sapiens), sequence (O94782 whole entry, looked up): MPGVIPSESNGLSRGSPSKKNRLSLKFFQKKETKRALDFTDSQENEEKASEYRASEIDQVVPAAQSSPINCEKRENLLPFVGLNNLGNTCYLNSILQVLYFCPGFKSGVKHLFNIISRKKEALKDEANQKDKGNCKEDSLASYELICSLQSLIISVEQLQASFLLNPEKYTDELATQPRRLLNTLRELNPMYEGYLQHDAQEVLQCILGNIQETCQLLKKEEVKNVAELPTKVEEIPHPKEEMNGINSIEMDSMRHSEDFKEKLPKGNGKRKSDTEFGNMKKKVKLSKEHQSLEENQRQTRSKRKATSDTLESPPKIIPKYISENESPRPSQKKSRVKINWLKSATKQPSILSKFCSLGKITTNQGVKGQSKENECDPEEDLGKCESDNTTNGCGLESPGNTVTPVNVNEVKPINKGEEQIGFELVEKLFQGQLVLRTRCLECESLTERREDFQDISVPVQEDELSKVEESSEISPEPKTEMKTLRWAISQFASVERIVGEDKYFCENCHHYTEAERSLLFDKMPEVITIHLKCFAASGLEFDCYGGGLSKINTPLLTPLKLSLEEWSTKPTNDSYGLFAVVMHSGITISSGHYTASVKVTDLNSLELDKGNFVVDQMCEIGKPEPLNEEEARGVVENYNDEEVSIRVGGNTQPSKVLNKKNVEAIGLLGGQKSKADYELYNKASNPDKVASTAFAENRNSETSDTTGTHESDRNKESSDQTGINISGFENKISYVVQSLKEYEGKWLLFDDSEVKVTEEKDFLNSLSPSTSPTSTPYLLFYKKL
Cytochrome P450 3A4 (Homo sapiens), sequence (P08684 whole entry, looked up): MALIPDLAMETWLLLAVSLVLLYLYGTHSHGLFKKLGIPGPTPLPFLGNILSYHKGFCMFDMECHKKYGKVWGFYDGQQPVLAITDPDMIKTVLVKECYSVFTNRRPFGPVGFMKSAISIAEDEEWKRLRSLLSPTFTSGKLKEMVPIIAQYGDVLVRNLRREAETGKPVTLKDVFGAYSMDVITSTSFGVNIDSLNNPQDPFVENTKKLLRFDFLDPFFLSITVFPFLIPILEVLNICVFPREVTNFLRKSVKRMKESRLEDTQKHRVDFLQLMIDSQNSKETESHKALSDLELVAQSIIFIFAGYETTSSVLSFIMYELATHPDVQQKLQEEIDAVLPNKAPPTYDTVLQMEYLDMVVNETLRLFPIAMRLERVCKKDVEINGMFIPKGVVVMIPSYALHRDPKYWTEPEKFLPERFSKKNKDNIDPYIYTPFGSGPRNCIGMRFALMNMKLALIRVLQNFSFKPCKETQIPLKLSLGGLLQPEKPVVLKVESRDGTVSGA
Glucocorticoid receptor (Homo sapiens), sequence (P04150 whole entry, looked up): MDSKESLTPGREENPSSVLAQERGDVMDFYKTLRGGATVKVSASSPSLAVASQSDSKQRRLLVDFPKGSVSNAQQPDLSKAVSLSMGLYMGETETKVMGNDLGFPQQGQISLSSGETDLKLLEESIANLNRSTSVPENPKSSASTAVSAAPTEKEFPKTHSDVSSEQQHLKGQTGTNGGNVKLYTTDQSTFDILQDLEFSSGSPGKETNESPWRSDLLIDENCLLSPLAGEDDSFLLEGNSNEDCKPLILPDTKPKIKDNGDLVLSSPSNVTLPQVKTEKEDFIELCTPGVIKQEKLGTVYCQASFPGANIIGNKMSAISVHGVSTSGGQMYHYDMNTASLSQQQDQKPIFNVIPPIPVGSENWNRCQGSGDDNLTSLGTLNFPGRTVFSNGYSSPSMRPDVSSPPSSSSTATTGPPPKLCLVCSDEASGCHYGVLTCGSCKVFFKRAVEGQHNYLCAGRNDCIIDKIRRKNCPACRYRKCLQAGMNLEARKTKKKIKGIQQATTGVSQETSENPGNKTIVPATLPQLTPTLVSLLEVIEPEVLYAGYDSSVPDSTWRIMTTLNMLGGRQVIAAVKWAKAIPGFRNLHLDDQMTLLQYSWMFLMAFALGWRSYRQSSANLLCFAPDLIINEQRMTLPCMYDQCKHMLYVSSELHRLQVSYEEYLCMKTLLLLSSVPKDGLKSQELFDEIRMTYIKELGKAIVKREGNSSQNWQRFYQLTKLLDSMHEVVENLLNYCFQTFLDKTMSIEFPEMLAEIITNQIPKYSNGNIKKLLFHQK
Cytochrome P450 2D6 (Homo sapiens), sequence (P10635 whole entry, looked up): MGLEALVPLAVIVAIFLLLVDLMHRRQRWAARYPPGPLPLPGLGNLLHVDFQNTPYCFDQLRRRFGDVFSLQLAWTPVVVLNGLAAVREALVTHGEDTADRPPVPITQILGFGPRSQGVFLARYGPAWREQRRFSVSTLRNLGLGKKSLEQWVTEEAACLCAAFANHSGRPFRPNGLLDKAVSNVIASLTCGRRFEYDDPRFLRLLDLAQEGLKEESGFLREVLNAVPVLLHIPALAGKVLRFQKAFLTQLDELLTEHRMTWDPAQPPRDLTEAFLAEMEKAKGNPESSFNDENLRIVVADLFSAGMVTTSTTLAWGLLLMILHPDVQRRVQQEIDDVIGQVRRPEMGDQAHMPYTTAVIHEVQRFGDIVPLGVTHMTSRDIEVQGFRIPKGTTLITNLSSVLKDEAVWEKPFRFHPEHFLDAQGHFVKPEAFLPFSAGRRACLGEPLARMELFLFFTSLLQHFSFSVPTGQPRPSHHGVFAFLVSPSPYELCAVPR
3',5'-cyclic-AMP phosphodiesterase 4B (Homo sapiens), sequence (Q07343 whole entry, looked up): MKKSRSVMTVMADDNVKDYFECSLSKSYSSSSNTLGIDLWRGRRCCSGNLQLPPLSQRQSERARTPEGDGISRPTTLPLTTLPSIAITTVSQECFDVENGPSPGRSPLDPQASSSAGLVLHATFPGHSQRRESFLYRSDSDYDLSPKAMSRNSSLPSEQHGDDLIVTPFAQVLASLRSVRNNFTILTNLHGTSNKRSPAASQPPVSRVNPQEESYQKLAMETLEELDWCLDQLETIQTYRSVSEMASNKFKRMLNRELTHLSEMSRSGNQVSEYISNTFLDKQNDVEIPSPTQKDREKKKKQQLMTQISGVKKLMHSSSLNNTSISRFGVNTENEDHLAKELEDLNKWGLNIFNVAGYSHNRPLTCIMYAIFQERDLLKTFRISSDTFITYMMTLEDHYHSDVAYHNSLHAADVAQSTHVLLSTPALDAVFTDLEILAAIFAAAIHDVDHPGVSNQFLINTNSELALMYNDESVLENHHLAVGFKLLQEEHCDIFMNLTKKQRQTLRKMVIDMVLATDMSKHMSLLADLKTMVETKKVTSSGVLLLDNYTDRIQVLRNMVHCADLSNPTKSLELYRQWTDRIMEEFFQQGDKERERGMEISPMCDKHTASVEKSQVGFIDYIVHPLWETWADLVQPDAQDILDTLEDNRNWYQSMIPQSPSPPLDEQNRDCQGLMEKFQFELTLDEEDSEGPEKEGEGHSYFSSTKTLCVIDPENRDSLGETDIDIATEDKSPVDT
Lysosomal acid glucosylceramidase (Homo sapiens), sequence (P04062 whole entry, looked up): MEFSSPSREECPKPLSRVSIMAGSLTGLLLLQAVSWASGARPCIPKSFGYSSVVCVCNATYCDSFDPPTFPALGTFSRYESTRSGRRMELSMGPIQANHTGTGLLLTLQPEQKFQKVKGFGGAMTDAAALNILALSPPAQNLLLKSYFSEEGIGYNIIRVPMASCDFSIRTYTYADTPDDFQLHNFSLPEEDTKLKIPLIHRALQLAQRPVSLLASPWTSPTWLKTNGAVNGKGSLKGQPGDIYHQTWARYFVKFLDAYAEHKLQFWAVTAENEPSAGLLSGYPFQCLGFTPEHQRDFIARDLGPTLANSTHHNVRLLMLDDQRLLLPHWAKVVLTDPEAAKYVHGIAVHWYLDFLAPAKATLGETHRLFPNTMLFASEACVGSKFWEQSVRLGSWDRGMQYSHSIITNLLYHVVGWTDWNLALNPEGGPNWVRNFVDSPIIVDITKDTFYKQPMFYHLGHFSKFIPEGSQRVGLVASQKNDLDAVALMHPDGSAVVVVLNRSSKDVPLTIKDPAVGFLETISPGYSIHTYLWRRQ

On to `COc1ccc(-c2nc3cnc(OC)nc3n(C[C@H]3CCCO3)c2=O)cc1`, for which the Potency in [1] was > 11.4 µM (inactive); in [5], > 9.22 µM (inactive); in test [6] it was > 46 µM (inactive). Besides, the activity change, negative = inhibition was -17.7% (inactive) in test [2], 11.8% (inactive) in [3] and 0.324% (inactive) in test [8] (at 57.5 µM (top of the series)). The activity, negative = inhibition in test [4] was -12.4% (inactive). The Potency entry in [7] and in test [9] was “inactive” in each case. Further, the max response was found to be 2.19% in test [8] (setting [17]) and 1.25% in [8] (setting [18]).

As for `COC(=O)C1=CO[C@@H](C)[C@H]2CN3CCc4c([nH]c5ccccc45)[C@@H]3C[C@H]12`, the activity change, negative = inhibition in test [2] was -20.4% [at 17.2 µM] (inactive) and -6.91% [at 17.2 µM] (inactive); in [3], -3.19% [at 17.2 µM] (inactive) and -17.9% [at 17.2 µM] (inactive); in test [8] (at 25.7 µM (top of the series)), -0.703% (inactive) and -0.794% (inactive). In test [4], the activity, negative = inhibition is 8.22% [at 17.2 µM] (inactive) and -4.95% [at 17.2 µM] (inactive). In addition, the Potency in test [5] is > 20.6 µM (inactive); in test [6], > 20.6 µM (inactive); in [11], 2 nM (active) and 7.9 nM (active). For the same molecule, the Potency result in test [7], in [10] and in [9] was “inactive” throughout. Besides, the max response in test [8] (setting [17]) was 3.91% and -17.6%; in test [8] (setting [18]) it was 2.39% and -19.1%.

Regarding `CN1C(CC(=O)c2ccccc2)CCCC1CC(O)c1ccccc1` (centres undefined), the Potency entry in test [12] and in test [13] was “inactive” throughout. The molecule was called inactive in test [14] and in test [15]. In addition, the activity change, negative = inhibition in test [8] (at 57.5 µM (top of the series)) was -2.13% (inactive). Also, the max response in test [8] (setting [17]) was 13%; in test [8] (setting [18]), 12.2%.

In the case of `C=C(NC(=O)C(=C)NC(=O)c1csc(C2=NC3c4csc(n4)C4NC(=O)c5csc(n5)C(C(C)(O)C(C)O)NC(=O)C5CSC(=N5)C(=CC)NC(=O)C(C(C)O)NC(=O)c5csc(n5)C3(CC2)NC(=O)C(C)NC(=O)C(=C)NC(=O)C(C)NC(=O)C(C(C)CC)NC2C=Cc3c(C(C)O)cc(nc3C2O)C(=O)OC4C)n1)C(N)=O` (centres undefined), the Potency result in test [12] and in test [13] was “inactive” throughout. In test [8] (at 57.5 µM (top of the series)), the activity change, negative = inhibition was -19.2% (inactive). Moreover, the max response worked out at 27.8% in [8] (setting [17]) and 5.44% in test [8] (setting [18]). For the same molecule, the outcome in [15] was inactive.

As to `Oc1ccc2c(c1)OCC1(O)Cc3cc(O)c(O)cc3C21` (centres undefined), the Potency entry in [16] and in test [13] was “inactive” each time. Also, the result in test [14] and in test [15] was inactive. Also, the activity change, negative = inhibition in [8] (at 57.5 µM (top of the series)) was 11.4% (inactive). For the same molecule, the max response in [8] (setting [17]) was -15.6%; in test [8] (setting [18]), -7.12%. In addition, the Potency in [9] is 79.4 µM (active).
